This note sets out measurements from PubChem BioAssay (NCATS).

Active and inactive are the calls of the source. How the calls were made is not given here. Some results are limits rather than exact numbers.
Potency means the concentration at half of the fitted maximal effect.

For the assay, the system named is HIV-1 nucleocapsid protein NCp7 (binding to TG oligonucleotide). Briefly: HIV Nucleocapsid (AID 346).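 Further: potency is for inhibitors that block NC binding and lower polarization.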 Particulars: HIV-1 NC / fluorescein-TGTGTGTG probe, fluorescence polarization. The method in brief: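 Inhibition of nucleocapsid binding to single-stranded 5'-TGTGTGTG probe (10 nM) was measured by fluorescence polarization after 1 hr at room temperature with 100 nM protein under high-salt, zinc-containing, reducing conditions.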
In the case of `COCCn1c(=O)c(-c2cc(F)cc(F)c2)nc2cnc(N(C)C)nc21`, the Potency is > 20 µM (inactive). As to `COc1ccc(C(=O)N2CCC3(CC2)CN(C(=O)Nc2cccc(C#N)c2)C3)cc1`, the Potency is > 20 µM (inactive).

Regarding `COCCn1c(=O)c(-c2ccccc2)nc2cnc(N(C)C)nc21`, the Potency was > 20 µM (inactive). Consider `O=C(c1csnn1)N1CCC2(CC1)CCN(c1ccccc1)CC2`, for which the Potency is > 20 µM (inactive). For the compound `O=C(c1csnn1)N1CCC2(CC1)CN(c1ncccn1)C2`, the Potency was > 20 µM (inactive). `COc1ccccc1CNc1ccnc(-c2cccc(NS(C)(=O)=O)c2)n1`: the Potency was > 20 µM (inactive). As for `COc1ccc(Oc2ncc3nc(C)c(=O)n(C4CC4)c3n2)cc1`, the Potency is > 20 µM (inactive).

In the case of `COCC(=O)N1CCC2(CCCN(Cc3ccc(C#N)cc3)C2)CC1`, the Potency is > 20 µM (inactive). Under `CNc1ccnc(-c2ccccc2C(F)(F)F)n1` stands > 20 µM (inactive); under `COc1ccc(-n2c(=O)c(CCc3ccccc3)nc3cncnc32)cc1`, > 20 µM (inactive); under `CN(C)c1ncc2nc(-c3cccc(C#N)c3)c(=O)n(C[C@H]3CCCO3)c2n1`, > 20 µM (inactive).

Take `COCC(=O)N1CCC2(CC1)CN(C(=O)Nc1ccccc1)C2`: the Potency was > 20 µM (inactive). Consider `COc1ccccc1-c1nc(NCc2cnc(C)cn2)c2ccccc2n1`, for which the Potency is > 20 µM (inactive). Turning to `O=c1c(-c2cccs2)nc2cnc(Oc3ccccc3)nc2n1-c1ccccc1`, the Potency was > 4 µM (inactive).

`COc1ncc2nc(-c3cccs3)c(=O)n(Cc3cccs3)c2n1`: the Potency is > 20 µM (inactive).

Turning to `c1ccc(C(c2ccccc2)N2CC3(CCNCC3)C2)cc1`, the Potency was > 20 µM (inactive).

For the compound `CS(=O)(=O)N1CCC2(CCN(Cc3ccncc3)CC2)CC1`, the Potency is > 4 µM (inactive). As for `COCC(=O)N1CCC2(CCCN(C(=O)Nc3ccccc3)C2)CC1`, the Potency is > 20 µM (inactive). With `O=C(c1cccc(F)c1)N1CCC2(CCCN(c3ccncc3)C2)CC1`, the Potency was > 20 µM (inactive). Under `CN(Cc1ccco1)c1cc(-c2cccc(C#N)c2)ncn1` stands > 20 µM (inactive); under `COc1ncc2nc(-c3cccs3)c(=O)n(Cc3ccc(F)cc3)c2n1`, > 20 µM (inactive); under `O=S(=O)(c1ccccc1)N1CCC2(CCCN(c3ccccn3)C2)CC1`, > 4 µM (inactive).

For `CC(C)NC(=O)N1CC[C@@]2(CCCN(S(=O)(=O)c3ccccc3)C2)C1`, the Potency is > 20 µM (inactive). For `Cc1noc(C)c1-c1cncnc1N(C)Cc1ccco1`, the Potency was > 20 µM (inactive). For the compound `O=c1c(-c2ccc(F)cc2)nc2cnc(N3CCOCC3)nc2n1C[C@H]1CCCO1`, the Potency was > 20 µM (inactive). For `O=C(c1ccncc1)N1CCC2(CC1)CCN(c1cccc(-c3ccccc3)c1)CC2`, the Potency was > 20 µM (inactive). For `COc1ccc(NC(=O)N2CCC3(CC2)CCN(C(=O)c2cccc(F)c2)CC3)cc1`, the Potency was > 20 µM (inactive). Take `CCNc1ncc2nc(CCc3ccccc3)c(=O)n(C3CC3)c2n1`: the Potency was > 20 µM (inactive).

As for `CN(C)Cc1ccccc1-c1nc(NC2CCNCC2)c2ccccc2n1`, the Potency is > 20 µM (inactive). For the compound `COc1cccc(Cn2c(=O)c(-c3cccs3)nc3cnc(OCc4ccccc4)nc32)c1`, the Potency is > 20 µM (inactive). As to `CC(=O)NCCNc1nc(-c2ccccc2CN(C)C)nc2ccccc12`, the Potency is > 20 µM (inactive). Consider `O=c1c(-c2ccccc2)nc2cnc(N3CCOCC3)nc2n1-c1ccccc1`, for which the Potency is > 20 µM (inactive). `CN(C)C(=O)c1ccc(-c2cncnc2NCc2cccs2)cc1`: the Potency is > 20 µM (inactive). `COC(=O)N1CCC[C@@]2(CCN(Cc3cc(C(F)(F)F)cc(C(F)(F)F)c3)C2)C1`: the Potency was > 20 µM (inactive). Take `Cc1cnc(CNc2ncncc2-c2c(C)noc2C)cn1`: the Potency was > 20 µM (inactive). As for `COC(=O)N1CCC[C@@]2(CCN(C(=O)Nc3cccc(C#N)c3)C2)C1`, the Potency was > 4 µM (inactive). As for `CN(C)C(=O)c1ccc(-c2ccc3ncnc(Nc4ccccc4)c3c2)cc1`, the Potency is > 20 µM (inactive). `COCCn1c(=O)c(-c2ccc(Cl)cc2)nc2cnc(N3CCNCC3)nc21`: the Potency was > 20 µM (inactive). Regarding `Cn1cccc1C(=O)N1CCC2(CC1)CCN(c1ncccn1)CC2`, the Potency was > 20 µM (inactive). For the compound `COCCNc1cc(-c2ccccc2C(F)(F)F)ncn1`, the Potency is > 20 µM (inactive).
